# In PubChem BioAssay AID2177 (The Scripps Research Institute Molecular Screening Center, 2009):
# In all, about 320,000 compounds went through this assay and about 1,200 (0.38%) were called active. Shown is part of a subset that was picked to be rich in actives. Values without a mark were called inactive.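 The calls were made as follows: active = inhibition above the screen-wide mean plus 3 SD, limit set per campaign (cut at about 26% in these data); inactive = the rest.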
# Target: Acyl-protein thioesterase 2 (Homo sapiens) (UniProt O95372)
# Sequence (O95372 whole entry, looked up): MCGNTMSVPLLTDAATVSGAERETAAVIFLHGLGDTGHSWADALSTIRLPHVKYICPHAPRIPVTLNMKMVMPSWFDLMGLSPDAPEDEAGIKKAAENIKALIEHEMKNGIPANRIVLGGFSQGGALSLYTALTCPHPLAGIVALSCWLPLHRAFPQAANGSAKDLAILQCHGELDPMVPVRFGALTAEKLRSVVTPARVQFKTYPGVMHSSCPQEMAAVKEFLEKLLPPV
# Test: inhibition of human lysophospholipase 2 – biochemical, fluorescence polarization, FP-Rh probe ABPP, counter-screen for PME1 inhibitor project, primary screen (AID 2177);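 also: 0% = LYPLA2 with DMSO and 100% = wells lacking LYPLA2 enzyme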
# Conditions: recombinant LYPLA2, FP-Rh probe fluorescence polarization; at 5.9 µM; stronger effect = higher value
row,Compound,inhibition
1,COc1cccc(-c2nc(CS(=O)CC(=O)NCc3ccc(F)cc3)c(C)o2)c1 (configuration not stated),10.6%
2,N#Cc1c(/N=C/N2CCCC2)oc(-c2ccccc2)c1-c1ccccc1,4.8%
3,O=c1c(-c2ccc3c(c2)OCCO3)c(C(F)(F)F)oc2cc(O)cc(O)c12,3.69%
4,CC(=O)N1c2ccc(S(=O)(=O)N3CCC(C(=O)NC4CCCCC4C)CC3)cc2CC1C (configuration not stated),-1.87%
5,C[N+]1(CC(O)COc2ccccc2)CCN(C(=O)c2ccc([N+](=O)[O-])cc2)CC1 (configuration not stated),-1.46%
6,COc1ccc([C@H]2CC(=O)C=C(c3ccc(C)cc3)C2)cc1,15.7%
7,Cc1ccc(N2CCN(/N=C/c3cccs3)CC2)cc1,6.07%
8,COc1ccc(C2=NOC3(CC(=O)N(c4ccc(Cl)cc4)C3=O)C2)c(OC)c1 (configuration not stated),7.09%
9,O=c1[nH]n(-c2ccc([N+](=O)[O-])cc2)c(=O)c2ccccc12,33.6% (active)
10,O=C(COc1ccc(Cl)cc1)N1CCN(S(=O)(=O)c2ccc(Cl)cc2)CC1,-0.85%
11,Cc1nc([N+](=O)[O-])cn1CC(=O)Nc1ccc(Cl)cc1,35.7% (active)
12,Cc1nn2c(=O)cc(COC(=O)c3ccc(NC(=O)C(C)(C)C)cc3)nc2s1,31.4% (active)
13,Oc1c(C(c2cccs2)N2CCN(c3ccc(F)cc3)CC2)sc2ncnn12 (configuration not stated),-5.69%
14,Cc1ccccc1C(=O)N1CCN(c2ccc(NC(=O)c3cccs3)cc2)CC1,2.59%
15,Cc1ccccc1OCC(O)CN1CCN(c2ccccn2)CC1 (configuration not stated),-3.92%
16,N#Cc1ccc(C2=CC(=O)C[C@H](c3ccc(Cl)cc3)C2)cc1,43.3% (active)
17,Cc1cc(OCCCCOc2ccc(C#N)cc2)ccc1[N+](=O)[O-],19.5%
18,COC(=O)c1ccc(CN2CCCC(C(=O)Nc3cccc(-n4cnnn4)c3)C2)cc1 (configuration not stated),2.89%
19,CC(=O)N1c2ccc(S(=O)(=O)N3CCC(C(=O)NC4CCCC(C)C4C)CC3)cc2CC1C (configuration not stated),-4.4%
20,CCOc1ccc(N2CC(C(=O)NCCN3C(=O)S/C(=C\c4cccnc4)C3=O)CC2=O)cc1 (configuration not stated),6.19%
21,CCOc1ccc(C(=O)NC(=S)Nc2ccc(N3CCOCC3)c(Cl)c2)cc1[N+](=O)[O-],26.8% (active)
22,CCCn1c(NC(=O)C23CC4CC(CC(O)(C4)C2)C3)nc2ccccc21,-2.06%
23,CCOc1ccccc1N1CCN(C(=O)COc2ccc3c(C)cc(=O)oc3c2)CC1,-4.36%
24,COc1ccccc1N1CCC(N2CCN(CC(C)(C)C)C(CCO)C2)CC1 (configuration not stated),-1.78%
25,COc1ccccc1N1CC(C(=O)NCCN2C(=O)S/C(=C\c3cccnc3)C2=O)CC1=O (configuration not stated),1.85%
26,O=C(COc1ccc(S(=O)(=O)Nc2cccc(C(F)(F)F)c2)cc1)N1CCOCC1,2.78%
27,CCN(CC)CCCNC(=O)Cn1cnc2sc(C)c(S(=O)(=O)N3CCN(c4ncccn4)CC3)c2c1=O,4.51%
